The list is not random: actives were taken first. Their share in the collection is about 3.5%.
MITF primary = human MITF inhibition, primary screen. AlphaScreen MITF homodimerization, bead proximity signal. inhibition, % at 2.6 µM. 650,000 compounds, 0.91% hits. AID 1259374; in the data active = inhibition above about 50%
GPR151 activ = activates the human receptor GPR151. Q8TDV0. PathHunter beta-arrestin GPR151 cells, luminescence. activation, % at 11.2 µM. 650,000 compounds, 1% hits. AID 1508602; in the data active = activation above about 4.9%
Target sequence (Q8TDV0 whole entry, looked up): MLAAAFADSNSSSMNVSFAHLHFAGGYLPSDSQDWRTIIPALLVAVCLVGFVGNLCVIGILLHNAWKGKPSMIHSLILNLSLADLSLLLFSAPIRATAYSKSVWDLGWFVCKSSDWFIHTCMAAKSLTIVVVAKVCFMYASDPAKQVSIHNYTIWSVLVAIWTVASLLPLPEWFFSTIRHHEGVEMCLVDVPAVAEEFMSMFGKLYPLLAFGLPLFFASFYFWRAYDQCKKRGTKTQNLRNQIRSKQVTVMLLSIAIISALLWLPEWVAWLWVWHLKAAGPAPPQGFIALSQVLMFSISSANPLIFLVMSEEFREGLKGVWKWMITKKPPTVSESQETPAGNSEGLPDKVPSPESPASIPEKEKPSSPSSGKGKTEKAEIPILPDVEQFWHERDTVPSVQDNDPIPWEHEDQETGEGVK
TEAD-YAP inh = TEAD-YAP interaction inhibition | HEK-TIYL cells, TEAD-Gal4/YAP UAS-luciferase luminescence | inhibition, % at 9.12 µM | AID 1259422 | 640,000 compounds, 1.4% hits; in the data active = inhibition above about 32%
FBW7 activator = activators of human E3 ligase FBW7; AID 1259310; 650,000 compounds, 0.13% hits; AlphaScreen FBW7–phospho-cyclin E peptide binding, activator screen; normalized activity (activation), % at 26.1 µM; Q969H0; in the data active = normalized activity above about 1.9%;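 also: purified mutant Fbw7 with reduced substrate affinity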
Of the large screens only hits and unclear results are named; the others gave an inactive call.

CCOc1cc(N2CCOCC2)c(OCC)cc1NC(=O)c1cccc([N+](=O)[O-])c1C	none
Cc1cc(C)c2sc(NC(=O)c3ccccc3C)nc2n1	TEAD-YAP inh 61
COc1ccc(OCCn2cc(/C=C(\C#N)C(=O)NC3CC3)c3ccccc32)cc1	none
COc1ccc(CC(=O)N2CCC3(CC2)OCc2cc(Cl)ccc2O3)cc1OC	TEAD-YAP inh 61
Cc1cccc(Nc2cnn(C34C[C@@H]5C[C@@H](CC(C(=O)O)(C5)C3)C4)c(=O)c2Cl)c1C	none
COc1ccc(Nc2nc(C)cc(NCc3cccc(C(F)(F)F)c3)n2)cc1	TEAD-YAP inh 37.6
COc1cc(NC(=O)Cc2nn(C)c(=O)c3ccccc23)cc(OC)c1OC	none
CC(=O)c1ccc(NC2=C(Cl)C(=O)c3ccccc3C2=O)cc1	TEAD-YAP inh 49
NC(=O)c1cnn(-c2ccnc(NC(=O)Cc3ccc(F)cc3)c2)c1	TEAD-YAP inh 75.5
COc1cc(N=Cc2c(O)n(-c3ccccc3F)c(=O)[nH]c2=O)cc(OC)c1	none
Cc1ccc(C)n1-c1ccc(C(=O)O)c(C(=O)O)c1	none
COc1cc(C(Nc2cc(C)ccn2)c2ccc3cccnc3c2O)ccc1O (stereo unspecified)	MITF primary 54.3
COc1ccccc1NC(=O)Cc1ccc(C)cc1	none
COC(=O)C1=CN(CC23CC4CC(CC(C4)C2)C3)C=C(C(=O)OC)C1c1ccsc1	FBW7 activator 1.9
CCN(CC)c1nc(Nc2ccccc2C)nc(OCC#N)n1	none
COC(=O)CCCN1C(=O)/C(=C\c2ccc3c(c2)OCO3)SC1=S	TEAD-YAP inh 59.2
Cc1c(/C=C(\C#N)c2ccccn2)cc(C#N)n1C	none
COc1cc(CN2CCOCC2)ccc1OCc1ccccc1	none
CCOC(=O)C1=C(C)N=c2s/c(=C\c3cc(C)n(-c4ccc(C)cc4)c3C)c(=O)n2C1c1ccccc1 (stereo unspecified)	none
COc1ccccc1/C=N/NC(=O)c1ccccc1Cl	none
COc1ccc(Br)cc1C1CC(=O)NC2=C1C(=O)CCC2 (stereo unspecified)	TEAD-YAP inh 47
Cc1nc(C)n(-c2ccc(Nc3nccc(-c4cncc5ccccc45)n3)cc2)n1	TEAD-YAP inh 81
COCCn1c(=O)[nH]c2cc(C(=O)NCCNC(C)=O)ccc2c1=O	none
FC(F)(F)c1ccc(Cn2cnc3c(NC4CCN(Cc5ccccc5)CC4)nc(Cl)nc32)cc1	none
COc1cc(OCc2cccc(C(=O)O)c2)ccc1C=C1C(=O)NC(=S)NC1=O	TEAD-YAP inh 85.5
CCOc1ccc(OCc2cccc(C(=O)OC)c2)cc1	TEAD-YAP inh 85.1
CCOC(=O)c1c(/N=C/c2cccc(OC)c2O)sc2c1CCN(C)C2	FBW7 activator 2.6
COc1ccc(C(=O)Nc2ccc(OCc3ccccc3)cc2)c(OC)c1	TEAD-YAP inh 90
Cc1ccc(CC(=O)NCc2cccs2)cc1C	TEAD-YAP inh 45
Cc1nc2nc(CNC(=O)OC(C)(C)C)nn2c(C)c1CCC(=O)NCc1ccccc1	none
CCOC(=O)c1c(NC(=O)c2ccccc2Cl)sc2c1CC(C)(C)NC2(C)C	none
COc1cc(-c2cnc3ccc(NCc4cccs4)nn23)cc(OC)c1OC	none
COc1ccccc1NC(=O)c1c(NC(=O)c2cccs2)sc(-c2ccccc2)c1C	none
C/C(=N\NC(=O)c1cc(-c2ccncc2)nc2ccccc12)c1ccc(C#N)cc1	TEAD-YAP inh 42
COc1ccccc1-c1c(C)oc2c(CN3CCN(C)CC3)c(O)ccc2c1=O	none
Cc1sc2nc(-c3cccnc3)nc(NCc3cccnc3)c2c1C	MITF primary 73.2, TEAD-YAP inh 68.1
COc1cc(Nc2nc(Nc3ccc(-n4ccnc4)cc3)nc3c2ncn3-c2ccccc2)cc(OC)c1OC	TEAD-YAP inh 34
Cc1c(Br)c(C(F)(F)F)nn1CC(=O)NCc1ccc(F)cc1C(F)(F)F	TEAD-YAP inh 36
CC1CCN(C(=O)C23CC4CC(CC(C4)C2)C3)CC1	none
O=C1NC(=O)/C(=C/c2ccc(-c3ccc(O)c(C(=O)O)c3)o2)S1	MITF primary 86
COc1ccc(-n2c(=S)[nH]c3cc(C(=O)Nc4ccc(F)cc4)ccc3c2=O)c(OC)c1	TEAD-YAP inh 71.2
CC(C)(C)OC(=O)N1CCC(c2nc(-c3nc4ccc(-c5ccncc5)cc4[nH]3)cs2)CC1	TEAD-YAP inh 94
O=C(O)CCCCCN1C(=O)/C(=C/c2ccc(O)cc2)SC1=S	none
CC1=NN(c2cccc(C(=O)O)c2)C(=O)/C1=C\c1ccco1	MITF primary 65
O=C(O)c1cccc(COc2ccccc2Br)c1	TEAD-YAP inh 65
CC(C)n1cnc2c(NCc3nc4ccccc4[nH]3)nc(Nc3cccnc3)nc21	TEAD-YAP inh 85.9
O=C(C1CC1c1ccccc1)N1CCc2ccccc2C1 (stereo unspecified)	none
Cc1ccn2c(/C(=C3/N=C(c4ccccc4)OC3=O)N(C)C)cnc2c1	TEAD-YAP inh 34
COc1ccc(Br)cc1C(=O)N/N=C/c1cccc(OC)c1O	none
COc1ccc(-c2nc(Nc3cc(OC)c(OC)c(OC)c3)c3ncn(Cc4ccc(C(F)(F)F)cc4)c3n2)cc1	none
Cc1cccc(NC(=O)c2cnc(N3CCN(c4ncccn4)CC3)c3ccccc23)n1	TEAD-YAP inh 53.1
CSc1ncccc1C(=O)Nc1cccc(Cl)c1C	none
Cc1[nH]c(=O)[nH]c(=O)c1S(=O)(=O)N1CCCC(C(=O)NCc2cccnc2)C1 (stereo unspecified)	none
O=C(COC(=O)CNC(=O)C12CC3CC(CC(C3)C1)C2)Nc1ccc(Br)cc1	none
Fc1ccccc1N=c1oc2ccccc2cc1-c1nc2ccccc2[nH]1	TEAD-YAP inh 39.7
NC(=O)CSc1ccc(-c2cccc([N+](=O)[O-])c2)nn1	none
O=C(NC1CC1)c1cncc(-c2cccs2)c1	none
O=C(NC1CC1)c1ccc2cncc(-c3ccccc3)c2n1	TEAD-YAP inh 51
COC(=O)C(CCCCNC(=O)c1ccccc1)NC(=O)c1ccccc1 (stereo unspecified)	none
COc1ccc(C(=O)NNC(=O)CCCC(=O)O)cc1	none
Cc1cccc(NS(=O)(=O)c2ccc(NC(=O)c3ccc([N+](=O)[O-])cc3)cc2)c1	TEAD-YAP inh 35
COc1ccc(CCNC2CCCN(c3nc(C)c4cc(F)ccc4n3)CC2)c(OC)c1 (stereo unspecified)	none
COc1ccc2c(=O)c(C(=O)NCCc3ccccc3)c[nH]c2c1	none
COc1ccc(-c2cc(=O)oc3cc(O)c(Cl)cc23)cc1	none
OCC1CCCN1c1nc(NCCc2ccc(O)cc2)c2ncn(-c3ccsc3)c2n1 (stereo unspecified)	none
Cc1ccc(-c2ncn(-c3ccc(Nc4ncc5ccc(Br)cc5n4)cc3)n2)cn1	none
CCCCCOC(=O)c1ccc2c(c1)C(=O)N(c1ccc(C)cc1)C2=O	none
CC(C)Oc1ccc(C(=O)Nc2ccccc2N2CCOCC2)cc1	none
OCc1ccccc1-c1cnc2ccc(NCc3cccs3)nn12	none
COc1ccc(N2C(=O)/C(=C\c3ccc([N+](=O)[O-])o3)C(=O)NC2=S)cc1	MITF primary 79
